Shown are actives, neighbours in structure and some others; about 10% of the full set was active somewhere.
Pf growth 96h = inhibits malaria parasite growth, 96 h; actives 6.9% (n = 320,000); P. falciparum luciferase reporter growth, 96 h; Potency, µM (doses to about 28.7 µM), for the others: at the top dose activity change, negative = inhibition, usual class: inhibitors; AID 504834; also: % is scaled to controls: 0 for no effect and ±100 for the full control effect
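Two-generation exposure (96 h) targets delayed-death phenotype. Reporter parasites carrying integrated firefly luciferase, in red cells at 2% hematocrit and 0.05% parasitemia final, kept at 37 C, 5% CO2; luminescence loss indicates inhibition.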
Pf growth 48h = inhibits P. falciparum growth in the first generation, 48 h. AID 504832. Potency, µM (series often up to 28.7 µM), for inactives: top-dose activity change, negative = inhibition, hits mostly inhibitors. P. falciparum luciferase growth in erythrocytes, 48 h. actives 5.9% (n = 310,000); also: % is scaled to controls: 0 for no effect and ±100 for the full control effect
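Cell-based growth assay: transgenic P. falciparum expressing firefly luciferase, cultured in red cells within RPMI 1640 containing 0.5% w/v Albumax, 24 mM bicarbonate and gentamycin. A drop in luciferase activity indicates inhibition.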
NS1 function inh = blocks influenza NS1 protein function. Potency, µM (series often up to 46.1 µM), inactives show top-dose activity, positive = more growth. actives 0.4% (n = 270,000). AID 2326; calls by dose curve; also: actives are rising curves; nearly all actives have a fitted effect of over 50% in size
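A cell-based growth assay was used: compounds that relieve NS1-induced slow growth of budding yeast raise OD600. Assay medium was yeast nitrogen base with ammonium sulphate and -URA supplement, pH 6.0, with 2% galactose.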
SARS PLpro yeast = blocks SARS-CoV papain-like protease in a yeast assay; S. cerevisiae expressing SARS-CoV PLpro, growth rescue; Potency, µM (series often up to 32.9 µM), inactives show at the top dose activity, positive = growth rescue, hits mostly activators; actives 0.19% (n = 330,000); AID 485353; calls by dose curve; also: 0% is about no effect; nearly all actives have a fitted effect of over 55% in size
Numbers without * were called inactive; [ ] = another dose, or the depositor's remark. Unless noted, calls follow the shape of the dose curve; as a rule, active = well fitted inhibition curve with a large enough effect; inconclusive = small, poorly fitted or top-dose-only effect, or another doubt; inactive = no such curve, though single readings can be large or run the other way. Potency is read from the fitted curve at half-maximal effect.

For COc1cccc(Nc2c3c(nc4c(-c5ccccc5)c(C)nn24)CCC3)c1 the results were Pf growth 96h 11.7µM*, Pf growth 48h inconclusive, NS1 function inh 22.5% and SARS PLpro yeast -25.2%.
For CCC(=O)N1CCc2cc(Br)cc(S(=O)(=O)CC(=O)OC)c21 the results were Pf growth 96h 14.7µM*, Pf growth 48h inconclusive, NS1 function inh 5.5% and SARS PLpro yeast -1.2%.
COc1ccc(-c2cc(C(=O)N3CCCCC3)c3ccccc3n2)cc1OC was read as Pf growth 96h inconclusive, Pf growth 48h inconclusive, NS1 function inh -8.9% and SARS PLpro yeast -2.1%.
For Cc1ccc(CC(=O)N2CCC(c3nc4c(nnn4Cc4ccccc4)c(=O)[nH]3)CC2)cc1 the results were Pf growth 96h inconclusive, Pf growth 48h -26.4%, NS1 function inh -1.2% and SARS PLpro yeast 24.2%.
CC(=O)O[C@]1(C(C)=O)CC[C@H]2[C@@H]3C=C(Cl)C4=CC(=O)CC[C@]4(C)[C@H]3CC[C@@]21C was read as Pf growth 96h inconclusive, Pf growth 48h 11.7µM*, NS1 function inh -9.6% and SARS PLpro yeast -36.5%.
`CCC(=O)Nc1ccc(OCc2nnc3c4ccccc4c(C)nn23)cc1` gave Pf growth 96h 31.0%, Pf growth 48h inconclusive, NS1 function inh 4.8% and SARS PLpro yeast 0.4%.
`O=C(COc1ccc2c3c(c(=O)oc2c1)CCC3)NCCCN1CCCC1=O` gave Pf growth 96h inconclusive, Pf growth 48h 4.5%, NS1 function inh -1.7% and SARS PLpro yeast -2.4%.
For COc1ccc2[nH]cc(CCN(C)C)c2c1 the results were Pf growth 96h 8.8%, Pf growth 48h 7.3%, NS1 function inh 1.7% and SARS PLpro yeast -1.5%.
`Cc1cccc(C)c1NC(=S)N(CCN(C)C)Cc1cccs1` gave Pf growth 96h inconclusive, Pf growth 48h -3.2% and SARS PLpro yeast -0.3%.
`C=CCn1c(-c2ccc(S(=O)(=O)N3CCOCC3)cc2)csc1=Nc1ccccc1` gave Pf growth 96h 11.7µM*, Pf growth 48h inconclusive, NS1 function inh 9.4% and SARS PLpro yeast -3.7%.
C#CCOCCOCCOCCNc1nc(N2CCN(C(=O)[C@H](Cc3cc4ccccc4[nH]3)n3cc([C@@H](N)C(C)CC)nn3)CC2)nc(N2CCN(C(=O)[C@H](Cc3cc4ccccc4[nH]3)n3cc([C@@H](N)CC(C)C)nn3)CC2)n1 (stereo partly specified) was read as Pf growth 96h inconclusive, Pf growth 48h 11.7µM*, NS1 function inh 5.0% and SARS PLpro yeast -2.3%.
`CC12CC3(C)CC(C)(C1)CC(C(=O)NCc1cccnc1)(C2)C3` gave Pf growth 96h 11.7µM*, Pf growth 48h -17.1%, NS1 function inh -14.9% and SARS PLpro yeast -2.0%.
Screening CCN1CCCC1CNC(=O)c1cc(S(=O)(=O)N(C)C)ccc1Cl (stereo unspecified) returned Pf growth 96h 28.1%, Pf growth 48h 17.0%, NS1 function inh 3.5% and SARS PLpro yeast 0.5%.
COc1ccc(-c2cn(-c3ccc(C)c(C)c3)c(=S)[nH]2)cc1OC was read as Pf growth 96h 1.9%, Pf growth 48h 13.1µM*, NS1 function inh 10.1% and SARS PLpro yeast -0.6%.
`N#Cc1ccc(C(=O)N2CCN(C(=O)C3CCCO3)CC2)cc1` (stereo unspecified) gave Pf growth 96h -7.5%, Pf growth 48h inconclusive and SARS PLpro yeast -1.3%.
`CCc1ccc2[nH]c3nc(N/N=C/c4ccc(O)cc4O)nnc3c2c1` gave Pf growth 96h 10.1%, Pf growth 48h 8.28µM*, NS1 function inh 7.9% and SARS PLpro yeast inconclusive.
COc1ccc(-c2ocnc2C(=O)Nc2ccc(N3CCOCC3)cc2N2CCOCC2)cc1OC was read as Pf growth 96h 38.2%, Pf growth 48h 8.28µM*, NS1 function inh 16.4% and SARS PLpro yeast -3.3%.
NS(=O)(=O)c1ccc(NC(=O)CSc2nc3c(cnn3-c3ccccn3)c(=O)[nH]2)cc1 was read as Pf growth 96h -1.0%, Pf growth 48h 4.8% and SARS PLpro yeast -5.5%.
COc1ccc(NC2CCCN(C(=O)CCN3CCCC3=O)C2)cc1 (stereo unspecified) was read as Pf growth 96h inconclusive, Pf growth 48h 13.3%, NS1 function inh 6.8% and SARS PLpro yeast -1.7%.
O=C(Nc1nc(-c2ccc(S(=O)(=O)N3CCOCC3)cc2)cs1)c1ccccc1 was read as Pf growth 96h 8.28µM*, Pf growth 48h 8.28µM*, NS1 function inh 10.4% and SARS PLpro yeast 4.5%.
For CN(Cc1ccccc1)Cc1nc2c(c(=O)n(C)c(=O)n2C)n1CCc1ccccc1 the results were NS1 function inh -46.8%.

High-throughput results deposited in PubChem by National Center for Advancing Translational Sciences (NCATS).
